Each molecule was assayed against Focal adhesion kinase 1 (Homo sapiens) (UniProt Q05397) (assay: PTK2 protein binding on printed compound slides – biochemical, small-molecule microarray, 635/667 nm fluorescence, BSA, DTT, primary screen (AID 1130;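 also: composite of spot emission at 667 nm and signal to noise over triplicate slides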)). Conditions: 635 nm fluorescence, higher = more signal.
Focal adhesion kinase 1 (Homo sapiens), sequence (Q05397 whole entry, looked up): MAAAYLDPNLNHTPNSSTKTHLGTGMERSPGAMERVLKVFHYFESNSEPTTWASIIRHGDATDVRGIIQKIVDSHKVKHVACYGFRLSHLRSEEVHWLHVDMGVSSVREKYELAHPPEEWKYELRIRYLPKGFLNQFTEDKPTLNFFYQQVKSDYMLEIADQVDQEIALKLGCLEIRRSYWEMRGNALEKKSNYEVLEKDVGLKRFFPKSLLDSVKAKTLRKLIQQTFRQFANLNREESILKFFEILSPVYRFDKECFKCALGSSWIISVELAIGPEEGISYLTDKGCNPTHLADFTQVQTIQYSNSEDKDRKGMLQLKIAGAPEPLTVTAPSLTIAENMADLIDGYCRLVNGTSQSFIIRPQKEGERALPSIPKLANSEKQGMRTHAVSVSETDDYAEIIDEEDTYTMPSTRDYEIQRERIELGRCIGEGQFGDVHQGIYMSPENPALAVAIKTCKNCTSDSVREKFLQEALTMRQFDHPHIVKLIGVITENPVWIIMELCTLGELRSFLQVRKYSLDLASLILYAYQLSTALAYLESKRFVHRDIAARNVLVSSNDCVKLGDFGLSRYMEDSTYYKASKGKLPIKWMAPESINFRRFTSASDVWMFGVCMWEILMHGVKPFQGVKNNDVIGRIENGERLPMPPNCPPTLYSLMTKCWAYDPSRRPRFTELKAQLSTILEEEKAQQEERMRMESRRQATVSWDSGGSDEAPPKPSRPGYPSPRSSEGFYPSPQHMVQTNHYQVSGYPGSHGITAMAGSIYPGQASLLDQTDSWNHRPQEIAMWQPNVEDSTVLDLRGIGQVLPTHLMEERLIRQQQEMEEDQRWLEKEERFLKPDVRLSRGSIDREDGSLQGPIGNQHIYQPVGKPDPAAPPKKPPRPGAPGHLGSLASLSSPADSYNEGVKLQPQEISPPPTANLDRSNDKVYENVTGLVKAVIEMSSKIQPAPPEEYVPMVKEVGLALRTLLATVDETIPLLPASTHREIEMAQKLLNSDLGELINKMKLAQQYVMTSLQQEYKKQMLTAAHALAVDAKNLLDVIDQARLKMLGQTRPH

| SMILES | composite z-score |
| --- | --- |
| Cc1ccc(S[C@]2(C(=O)NC3CC3)CC(=O)N(Cc3cc(C(F)(F)F)cc(C(F)(F)F)c3)[C@@H]2c2ccc(CO)cc2)cc1 | 0.389 |
| O=C/C=C/c1ccccc1Cl | 0.878 |
| COC(=O)[C@@]1(Cc2ccccc2N=[N+]=[N-])N=C(c2ccc(OCCCO)cc2)O[C@H]1c1ccccc1CN=[N+]=[N-] | 0.926 |
| COC(=O)C(CC#Cc1ccc2c(c1)[C@]1(C(=O)N2)[C@H](C(=O)N2CCCCCCC2)[C@H]2C(=O)O[C@H](c3ccccc3)[C@H](c3ccccc3)N2[C@@H]1c1ccc(O)cc1)C(=O)OC | -0.222 |
| C=CCC(OC(C)=O)[C@@H]1[C@@H](N(Cc2cccc3ccccc23)C(=O)c2ccc(C)cc2)c2cc(OCCCO)ccc2N1C(=O)c1ccc(-c2ccccc2)cc1 (stereo not given in full) | -0.0095 |
| CCOC(=O)C[C@H]1[C@H](OC(=O)c2ccccc2-c2ccccc2)[C@@H](NC(=O)C2CCCCC2)c2cc(OCCCO)ccc2N1C(=O)c1ccccc1 | -0.268 |
| CC(C)CNC(=O)[C@@]1(C)c2ccccc2C(=O)N(Cc2ccc(OC(F)(F)F)cc2)[C@H]1c1ccc(CO)cc1 | -0.0752 |
| C=CC[C@]1(C(=O)O)N=C(c2ccc(OCCCO)cc2)O[C@H]1c1ccccc1 | -0.231 |
| O=C1OCC=C[C@H]2OC34C=CCN(Cc5ccccc5)C(=O)[C@H]3N(CCO)C(=O)[C@@H]4[C@@H]12 (stereo not given in full) | -0.248 |
| CO[C@@H]1COC(=O)CC=C[C@@H](C)[C@H](OC)COC(=O)CC=C[C@H]1C | -0.436 |
| CO[C@H]1COC(=O)[C@@H](C)COC(=O)[C@H](Cc2ccccc2)NC(=O)CC=C[C@H]1C | -0.62 |
| CN(C)c1ccc(C(O)C2C=CC3C(=O)NC(=O)C3N2Nc2ccc(Cl)cc2Cl)cc1 (stereo not given) | 0.155 |
| COc1ccc([Si](C)(C)[C@H]2[C@H](CCO)O[C@@]3(C(=O)N(Cc4ccccc4)c4ccc(N5C(=O)c6cccc7cccc5c67)cc43)[C@@H]2C)cc1 | 0.209 |
| CO[C@@H]1COC(=O)CC=C[C@H](C)COC(=O)[C@H](Cc2ccccc2)NC(=O)CC=C[C@H]1C | -0.389 |
| CCOC(=O)C[C@H]1[C@H](OC(=O)Cc2ccc3c(c2)OCO3)[C@@H](NC(=O)CC(C)C)c2cc(OCCCO)ccc2N1C(=O)c1ccccc1 | 0.344 |
| CO[C@@H]1COC(=O)[C@H](COCc2ccccc2)NC(=O)CC=C[C@@H](C)[C@H](OC)COC(=O)[C@H](COCc2ccccc2)NC(=O)CC=C[C@H]1C | -0.0624 |
| CC/C=C/C(=O)N(C[C@@H]1CCCO1)[C@@H]1CC(C(=O)NCCO)=C[C@H](Oc2c(I)cc(CO)cc2OC)[C@H]1O | 0.303 |
| CCC1=C2CN(Cc3ccccc3Br)[C@@H]([C@@H](O)Cc3ccccc3)C2C=CCC1 (stereo not given in full) | 0.172 |

| SMILES | composite z-score |
| --- | --- |
| CC(=O)NCCCC[C@@H]1NC(=O)[C@@H]2C[C@H](C(=O)NCCCCCNC(=O)CS)[C@H](c3ccc(O)cc3)N2C1=O | -0.295 |
| C=C(C)[C@@H]1CC=C(C(O)C2C=CC3C(=O)NC(=O)C3N2Nc2ccccn2)CC1 (stereo not given in full) | -0.167 |
| CCCC=C(CCC)[C@@H](NC(=O)c1ccc(C(F)(F)F)cc1)c1ccccc1 | 0.0363 |
| CO[C@@H]1COC(=O)[C@H](C)NC(=O)CC=C[C@@H](C)[C@H](NS(=O)(=O)c2ccc(C)cc2)COC(=O)CC=C[C@@H]1C | -0.181 |
| COC(=O)C1=C(C)N(Cc2ccccc2)c2c(C(=O)OC)c(C(=O)OC)c(C(=O)OC)c(=O)n2[C@@H]1c1ccccc1 | 0.39 |
| CO[C@H]1COC(=O)[C@@H](Cc2ccccc2)NC(=O)[C@@H](C)COC(=O)CC=C[C@@H]1C | -0.112 |
| CC(C)NC(=O)[C@@]1(Cc2ccccc2I)c2ccccc2C(=O)N(C2CCCCC2)[C@H]1c1ccc(CO)cc1 | 0.628 |
| COc1ccc([Si](C)(C)[C@H]2[C@H](CC(=O)N3Cc4ccccc4C[C@H]3CO)O[C@@]3(C(=O)N(Cc4cccc(N5CCOC5=O)c4)c4ccccc43)[C@@H]2C)cc1 | 0.432 |
| O=C1NC(=O)C2C1C=CC(C(O)C=Cc1ccc([N+](=O)[O-])cc1)N2Nc1ccccn1 (stereo not given) | -0.0708 |
| CO[C@H]1COC(=O)CC=C[C@H](C)[C@@H](OC)COC(=O)CC=C[C@@H]1C | -0.415 |
| COc1cc(Cc2cc3c(c(CCc4ccccc4)n2)[Si](C(C)C)(C(C)C)OC3)cc(OC)c1OC | 0.0612 |
| NC(=O)NCC#Cc1ccc2c(c1)[C@]1(C(=O)N2)[C@H](C(N)=O)[C@H]2C(=O)O[C@H](c3ccccc3)[C@H](c3ccccc3)N2[C@@H]1c1ccccc1OCCO | -0.0788 |
| COCCOC(=O)N1C(=O)[C@@]2(c3cc(C#CCNC(N)=O)ccc31)[C@H](C(=O)N1CCCCCCC1)[C@H]1C(=O)O[C@H](c3ccccc3)[C@H](c3ccccc3)N1[C@@H]2c1ccccc1OCCO | 0.784 |
| C=CCC(OC(C)=O)[C@@H]1[C@@H](N(Cc2ccc(-c3ccccc3)cc2)C(=O)c2ccc(-c3ccccc3)cc2)c2cc(OCCCO)ccc2N1C(=O)Cc1ccc(OC)cc1 (stereo not given in full) | 0.602 |
| C[C@H]1C2[C@H](Cc3ccccc3)NC(=O)[C@]23C(=O)N[C@H](Cc2ccccc2)C(=O)N[C@@H](Cc2ccccc2)C(=O)NC/C=C\C/C=C/C3[C@@H]2O[C@]12C (stereo not given in full) | 0.838 |
| CCOC(=O)C1=C[C@@H](c2ccccc2)N(S(=O)(=O)c2ccc(C)cc2)[C@H]1c1ccc(F)cc1 | 1.23 |
| CC(C)[Si](OCCCNS(=O)(=O)c1ccc(Br)cc1)(C(C)C)C(C)C | 0.339 |
